Compounds without any hit were thinned out: in the full panel of roughly 83,000, 20% have a hit.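 Cell lines were cultured in 96-well plates, exposed to a single compound concentration, and assessed for percent growth 48 hours later.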 Calls of active or inactive are those of the source. How the source made its calls: active means growth percent below 10; inactive means the rest.
test system: HOP-62 NSCLC; assay: NCI-60 one-dose screen, 48 h (100 = growth as untreated, 0 = no growth, -100 = all killed); conditions: 10 µM

| SMILES | growth |
| --- | --- |
| CC(C)N(CCOc1cccc(-c2nc3sccn3c2-c2ccnc(S(C)(=O)=O)n2)c1)C(C)C | 103% (inactive) |
| O=C(CSc1nnc(-c2ccc(Cl)cc2)o1)Nc1ccc(C(=O)/C=C/c2ccc(Cl)cc2)cc1 | 95.8% (inactive) |
| CC[C@@H](C(=O)[C@@H](C)[C@@H](O)[C@H](C)[C@@H]1O[C@@H]([C@@H](CC)C(=O)N(CC)CC)CC[C@@H]1C)C1O[C@]2(C=CC(=O)[C@]3(CC[C@@](C)([C@H]4CC[C@](O)(CC)[C@H](C)O4)O3)O2)[C@H](C)C[C@@H]1C (stereo not given in full) | 31.7% (inactive) |
| COc1ccc(-c2onc(N)c2-c2cc(OC)c3c(c2)OCO3)cc1 | 29.4% (inactive) |
| CCN(CC)CCOc1cccc2c1C(=O)c1cccc(OCCN(CC)CC)c1C2=O | 37% (inactive) |
| COc1cc(/C=C/c2cc(/C=C/c3ccc(O)c(OC)c3)n(C(=O)Nc3ccc(C)cc3)n2)ccc1O | 11.6% (inactive) |
| CCOC(=O)c1cc(C(=O)c2ccc(F)cc2F)n2ccccc12 | 88.6% (inactive) |
| COc1cc2c(cc1NC(=O)C(Cl)Cl)-c1ccc(NC(=O)C(Cl)Cl)cc1C2 | -58.3% (active) |
| COc1ccc(-c2cc(-c3ccccc3)nc(SCCCC(=O)NO)n2)cc1 | -20% (active) |
| O=S(=O)(Oc1ccc(-c2ccc3sccc3c2)cc1)c1ccc(F)cc1 | 111% (inactive) |
| COc1cc(-c2nn(-c3ccc(NC(=O)NCCCNC(=O)c4ccccc4)cc3)cc2-c2ccncc2)ccc1Cl | 41.5% (inactive) |
| CN(C)CCCOc1ccc(OCCCN(C)C)c2c1C(=O)c1ccccc1C2=O | -1.4% (active) |
| COc1cccc(C2C(C#N)=C(N)Oc3cc(N)ccc32)c1 (stereo not given) | 45.4% (inactive) |
| COc1cc(/C=C/c2cc(/C=C/c3ccc(O)c(OC)c3)[nH]c(=O)n2)ccc1O | 70.8% (inactive) |
| COc1ccc2nc(-c3ccc(Cl)cc3)cc(-c3nnc(SC/C(=N\O)c4ccccc4)n3-c3ccccc3)c2c1 | 109% (inactive) |
| CCOC(=O)CN(c1sc(C)c(C)c1C(=O)OCC)S(=O)(=O)c1ccc(C)cc1 | 94.1% (inactive) |
| COc1ccc(/C=C2/SC(=S)NC2=O)c(OC)c1OC | 69.2% (inactive) |
| CC(C)(C)OC(=O)N1CCc2c(sc3ncnc(N/N=C/c4ccccc4Br)c23)C1 | 85.8% (inactive) |
| NC(CSC(c1ccccc1)(c1ccccc1)c1cccc2ccccc12)C(=O)O (stereo not given) | 104% (inactive) |
| CN(C)CCCOc1ccccc1NC1=C(Cl)C(=O)C(Nc2ccccc2OCCCN(C)C)=C(Cl)C1=O | -96.9% (active) |

| SMILES | growth |
| --- | --- |
| NS(=O)(=O)c1ccc(Br)cc1 | 82.1% (inactive) |
| CN(C)CCCOc1ccc(NC2=C(Cl)C(=O)C(Nc3ccc(OCCCN(C)C)cc3)=C(Cl)C2=O)cc1 | -98.2% (active) |
| COc1ccc(-c2n[nH]nc2-c2cc(OC)c3c(c2OC)OCO3)cc1 | 36.1% (inactive) |
| C=CCn1c(SCC(=O)Nc2ccc(C(=O)/C=C/c3cc(OC)c(OC)c(OC)c3)cc2)nnc1-c1cc(-c2ccc(Cl)cc2)nc2ccccc12 | 97.5% (inactive) |
| COc1ccc(C2=Cn3c(CCC(=O)c4nc5ccccc5[nH]4)nnc3SC2)cc1 | 93.7% (inactive) |
| CCN1CCN(CCC(=O)Nc2cccc(-n3cc(-c4ccncc4)c(-c4ccc(Cl)c(OC)c4)n3)c2)CC1 | 37.7% (inactive) |
| N#CCc1csc(Cc2ccccc2)n1 | 104% (inactive) |
| Cc1[nH]c2ccccc2c1/C=N/Nc1ncnc2sc3c(c12)CCN(CC(=O)OC(C)(C)C)C3 | 92.4% (inactive) |
| CCCc1cn(CC(=O)Nc2nc3ccccc3s2)nn1 | 102% (inactive) |
| C/C=C/CSC(C)(C)C(=O)NC | 89.7% (inactive) |
| Cc1ccc(Cl)cc1NC(=O)CCl | 108% (inactive) |
| CCOC(=O)c1cc(C(=O)c2ccc(OC)c(OC)c2)n2c1ccc1ccc3cccnc3c12 | 29.8% (inactive) |
| Cc1c(Cl)cccc1NC(=O)CCCl | 86.9% (inactive) |
| Cc1ccc(NCCNCC(C)(C)O)c2c(=O)c3ccc(Cl)cc3sc12 | 80.1% (inactive) |
| OCC1OC(n2cnc3c(NCc4ccco4)ncnc32)C(O)C1O (stereo not given) | 43.2% (inactive) |
| NS(=O)(=O)Oc1ccc(NC(=O)C2CCCCCC2)cc1 | 99.3% (inactive) |
| COc1cc(-c2nn(-c3ccc(NC(=O)NCCNS(=O)(=O)c4ccc(F)cc4)cc3)cc2-c2ccncc2)ccc1Cl | 29.7% (inactive) |
| NS(=O)(=O)Oc1ccc2c(ccn2C(=O)C23CC4CC(CC(C4)C2)C3)c1 | 111% (inactive) |
| COc1ccc(-c2cc(-c3ccc(Cl)cc3)nc(SCCCC(=O)NO)n2)cc1 | 5.55% (active) |
| Nc1cc(Br)c(-c2nn3c(CCC(=O)c4nc5ccccc5[nH]4)nnc3s2)c(Br)c1 | 103% (inactive) |

test system: NCI-H460 lung; assay: as above; conditions: 10 µM

| SMILES | growth |
| --- | --- |
| CC(C)N(CCOc1cccc(-c2nc3sccn3c2-c2ccnc(S(C)(=O)=O)n2)c1)C(C)C | 94.7% (inactive) |
| O=C(CSc1nnc(-c2ccc(Cl)cc2)o1)Nc1ccc(C(=O)/C=C/c2ccc(Cl)cc2)cc1 | 98.2% (inactive) |
| CC[C@@H](C(=O)[C@@H](C)[C@@H](O)[C@H](C)[C@@H]1O[C@@H]([C@@H](CC)C(=O)N(CC)CC)CC[C@@H]1C)C1O[C@]2(C=CC(=O)[C@]3(CC[C@@](C)([C@H]4CC[C@](O)(CC)[C@H](C)O4)O3)O2)[C@H](C)C[C@@H]1C (stereo not given in full) | 18.5% (inactive) |
| COc1ccc(-c2onc(N)c2-c2cc(OC)c3c(c2)OCO3)cc1 | 14.9% (inactive) |
| CCN(CC)CCOc1cccc2c1C(=O)c1cccc(OCCN(CC)CC)c1C2=O | 13.9% (inactive) |
| COc1cc(/C=C/c2cc(/C=C/c3ccc(O)c(OC)c3)n(C(=O)Nc3ccc(C)cc3)n2)ccc1O | 10.1% (inactive) |
| CCOC(=O)c1cc(C(=O)c2ccc(F)cc2F)n2ccccc12 | 97.5% (inactive) |
| COc1cc2c(cc1NC(=O)C(Cl)Cl)-c1ccc(NC(=O)C(Cl)Cl)cc1C2 | -51.6% (active) |
| COc1ccc(-c2cc(-c3ccccc3)nc(SCCCC(=O)NO)n2)cc1 | -10.3% (active) |
| O=S(=O)(Oc1ccc(-c2ccc3sccc3c2)cc1)c1ccc(F)cc1 | 103% (inactive) |
| COc1cc(-c2nn(-c3ccc(NC(=O)NCCCNC(=O)c4ccccc4)cc3)cc2-c2ccncc2)ccc1Cl | 6.81% (active) |
| CN(C)CCCOc1ccc(OCCCN(C)C)c2c1C(=O)c1ccccc1C2=O | 0.0676% (active) |
| COc1cccc(C2C(C#N)=C(N)Oc3cc(N)ccc32)c1 (stereo not given) | 11.9% (inactive) |
| COc1cc(/C=C/c2cc(/C=C/c3ccc(O)c(OC)c3)[nH]c(=O)n2)ccc1O | 69.7% (inactive) |
| COc1ccc2nc(-c3ccc(Cl)cc3)cc(-c3nnc(SC/C(=N\O)c4ccccc4)n3-c3ccccc3)c2c1 | 86.9% (inactive) |
| CCOC(=O)CN(c1sc(C)c(C)c1C(=O)OCC)S(=O)(=O)c1ccc(C)cc1 | 98% (inactive) |
| COc1ccc(/C=C2/SC(=S)NC2=O)c(OC)c1OC | 90.3% (inactive) |
| CC(C)(C)OC(=O)N1CCc2c(sc3ncnc(N/N=C/c4ccccc4Br)c23)C1 | 49.2% (inactive) |
| NC(CSC(c1ccccc1)(c1ccccc1)c1cccc2ccccc12)C(=O)O (stereo not given) | 98.8% (inactive) |
| CN(C)CCCOc1ccccc1NC1=C(Cl)C(=O)C(Nc2ccccc2OCCCN(C)C)=C(Cl)C1=O | -20.6% (active) |

| SMILES | growth |
| --- | --- |
| NS(=O)(=O)c1ccc(Br)cc1 | 108% (inactive) |
| CN(C)CCCOc1ccc(NC2=C(Cl)C(=O)C(Nc3ccc(OCCCN(C)C)cc3)=C(Cl)C2=O)cc1 | -65.7% (active) |
| COc1ccc(-c2n[nH]nc2-c2cc(OC)c3c(c2OC)OCO3)cc1 | 11.4% (inactive) |
| C=CCn1c(SCC(=O)Nc2ccc(C(=O)/C=C/c3cc(OC)c(OC)c(OC)c3)cc2)nnc1-c1cc(-c2ccc(Cl)cc2)nc2ccccc12 | 93.1% (inactive) |
| COc1ccc(C2=Cn3c(CCC(=O)c4nc5ccccc5[nH]4)nnc3SC2)cc1 | 101% (inactive) |
| CCN1CCN(CCC(=O)Nc2cccc(-n3cc(-c4ccncc4)c(-c4ccc(Cl)c(OC)c4)n3)c2)CC1 | 6.94% (active) |
| N#CCc1csc(Cc2ccccc2)n1 | 102% (inactive) |
| Cc1[nH]c2ccccc2c1/C=N/Nc1ncnc2sc3c(c12)CCN(CC(=O)OC(C)(C)C)C3 | 98.3% (inactive) |
| CCCc1cn(CC(=O)Nc2nc3ccccc3s2)nn1 | 103% (inactive) |
| C/C=C/CSC(C)(C)C(=O)NC | 104% (inactive) |
| Cc1ccc(Cl)cc1NC(=O)CCl | 98.4% (inactive) |
| CCOC(=O)c1cc(C(=O)c2ccc(OC)c(OC)c2)n2c1ccc1ccc3cccnc3c12 | 11% (inactive) |
| Cc1c(Cl)cccc1NC(=O)CCCl | 102% (inactive) |
| Cc1ccc(NCCNCC(C)(C)O)c2c(=O)c3ccc(Cl)cc3sc12 | -73.7% (active) |
| OCC1OC(n2cnc3c(NCc4ccco4)ncnc32)C(O)C1O (stereo not given) | 23.1% (inactive) |
| NS(=O)(=O)Oc1ccc(NC(=O)C2CCCCCC2)cc1 | 106% (inactive) |
| COc1cc(-c2nn(-c3ccc(NC(=O)NCCNS(=O)(=O)c4ccc(F)cc4)cc3)cc2-c2ccncc2)ccc1Cl | 0.926% (active) |
| NS(=O)(=O)Oc1ccc2c(ccn2C(=O)C23CC4CC(CC(C4)C2)C3)c1 | 104% (inactive) |
| COc1ccc(-c2cc(-c3ccc(Cl)cc3)nc(SCCCC(=O)NO)n2)cc1 | 0.515% (active) |
| Nc1cc(Br)c(-c2nn3c(CCC(=O)c4nc5ccccc5[nH]4)nnc3s2)c(Br)c1 | 102% (inactive) |

From PubChem BioAssay (NCI)
